The record followed here is PubChem BioAssay (NCI).

This is part of a sample that, as a whole, favours compounds with a hit. Of some 83,000 tested, about 20% had one in any assay.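 For each line, cells grew in 96-well plates with the test compound present at a single concentration for 48 hours.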 A number with no mark means an inactive call.

The subject of the assay is ACHN renal. In words: NCI-60 one-dose screen, 48 h (100 = growth as untreated, 0 = no growth, -100 = all killed). To be noted: 10 µM. As to the method:
Growth inhibition of the ACHN human tumor cell line is measured as a screen for anti-cancer activity. Cells are grown in 96 well plates and exposed to the test compound for 48 hours. Compounds are tested at a single concentration, which is 10^-5 M for most compounds. The reported endpoint is percent growth (GI% or GIPRCNT), where numbers from 0 - 100% represent growth inhibition, and numbers from -100% - 0 represent cell death. For example, a value of 40 represents 60% growth inhibition. A value of 0 means no net growth occurred over the course of the experiment. A value of -40 indicates 40% of cells at the beginning of the experiment died by the end of the experiment. A value of -100 means all cells are dead at the end of the experiment.
NCI-60 Human Tumor Cell Lines Screen was performed using the standard one-dose NCI protocol, which is described in more detail at https://dtp.cancer.gov/discovery_development/nci-60/default.htm.
Compounds with GIPRCNT values below 10 were considered active. Activity score was based on GIPRCNT using the following formula: […]
Score is 0 for GIPRCNT values of 100 or above, 50 for GIPRCNT values of 0, and 100 for GIPRCNT values of -100.
On to `CC1CC(O)C2C3(C)CCCC2(COC3=O)C12CCC1(CCOC1=O)O2` (stereo not given), for which the growth was 108%.

`Cc1cc(NC(=O)CSCC(=O)O)no1`: the growth was 105%.

Regarding `O=C1Cc2ccccc2C(=O)O1`, the growth is 111%.

As for `O=C(/C=C/C(=O)c1ccccc1)c1ccccc1`, the growth is 90.1%.

Consider `CCCCCCCCCCCCCC(=O)Oc1ccc[nH]c1=O`, for which the growth was 110%.

Regarding `NC(CSC(c1ccccc1)(c1ccccc1)c1ccccc1)C(=O)O` (stereo not given), the growth is 57.5%.

Take `CC(C)COC(=O)COC(=O)OCCOCCOC(=O)OCC(=O)OCC(C)C`: the growth was 95.7%.

In the case of `CCOC(=O)C(=O)C=P(c1ccccc1)(c1ccccc1)c1ccccc1`, the growth is 108%.

As to `CCOC(=O)C/C(C)=N\O`, the growth is 112%.

As for `OCC(O)C(O)C(O)C(O)/C=N/O` (stereo not given), the growth is 112%.

On to `O=c1cc(-c2ccccc2)[nH]c2c1CCCC2`, for which the growth was 40.5%.

Turning to `CCN(CC)CCNc1ccc(CO)c2sc3ccccc3c(=O)c12`, the growth was 20.4%.

For `C[N+](C)=c1ccc2nc3c(cc(Nc4ccccc4)c4ccccc43)oc-2c1`, the growth is 82.1%.

With `CCN1C(=O)/C(=C/C=C/N(C)c2ccccc2)SC1=S`, the growth is 75.7%.

With `CCOc1ccc(I)cc1`, the growth is 110%.

Take `O=c1[nH]n(-c2ccccc2)c(=O)cc1Cl`: the growth was 98.5%.

For the compound `CCC(O)CC(CC)CO` (stereo not given), the growth was 105%.

In the case of `COC(=O)CCCCC1=CCC2C(=O)C=C(O)C2C1` (stereo not given), the growth was 98.9%.

For the compound `COc1ccc(Oc2c(I)cc(CC(NC(C)=O)C(=O)O)cc2I)cc1` (stereo not given), the growth was 97.6%.

Consider `COC(=O)Nc1nc2ccc(C(=O)c3cccs3)cc2[nH]1`, for which the growth is 40.5%.

Turning to `C#CC(C)(O)c1ccc(Cl)cc1` (stereo not given), the growth is 110%.

With `CCOC(=O)Nc1nn[nH]n1`, the growth was 100%.

On to `CC1(O)CCCCC1O` (stereo not given), for which the growth is 102%.

Regarding `CN(C)c1ccc2nc3ccc(=N)cc-3sc2c1`, the growth is 53%.

As to `O=C(/C(=N/O)c1ccccc1)c1ccccc1`, the growth is 106%.

On to `COc1ccc(OC)c(/C=C2\CCc3ccccc3C2=O)c1`, for which the growth is 52.7%.

Turning to `C/C(O)=C(\C=N\C(N)=S)C(=O)Nc1ccccc1`, the growth is 103%.

For `O=C(O)/C=C/c1ccc2c(c1)CCC2`, the growth is 107%.

As for `COc1ccc(C(O)c2ccccc2)cc1` (stereo not given), the growth was 106%.

With `CCCOC(=O)C(O)c1ccccc1` (stereo not given), the growth was 98.3%.

As to `c1cc2cccc3c4cccc5cccc(c(c1)c23)c54`, the growth is 102%.

`CCCCOC(=O)c1ccc(C(C)C)cc1`: the growth is 104%.

As for `Cc1ccc(CCCC(=O)O)c(C)c1`, the growth was 98.3%.

As to `COc1ccc2c(c1)CCc1c-2n[nH]c1-c1[nH]nc2c1CCc1cc(OC)ccc1-2`, the growth is 57.8%.

As to `COc1ccc(C2(O)CCCCC2)cc1`, the growth was 115%.

With `c1ccc(Sc2ccccc2)cc1`, the growth was 108%.

With `Cc1ccccc1C1N=C2Oc3ccccc3C=C2C(=O)N1` (stereo not given), the growth is 50.6%.

On to `CCOC(=O)/C(C#N)=C/c1cccc(C)c1`, for which the growth was 98.9%.

In the case of `CCCCCCCCCCCCCCCCC1CC(=O)OC1=O` (stereo not given), the growth was 110%.

In the case of `C=CCOC(=O)C(=O)OCC=C`, the growth was 100%.
